# Compound activity (PubChem)
# Vaccinia mCherry: qHTS for Stage-Specific Inhibitors of Vaccinia Orthopoxvirus: mCherry Reporter Primary qHTS. Vaccinia virus mCherry reporter infection, fluorescence. Potency, µM (top dose mostly 36.5 µM), for the others: top-dose activity change, negative = inhibition, actives largely listed as inhibitors. 310,000 tested, 0.63% active. AID 720579, 2013; calls by dose curve; tested in A549 cells; also: potency is read from the fitted curve at half-maximal effect; nearly all actives have a fitted effect of over 35% in size
# HCMV inh: qHTS Assay for inhibitors of the human cytomegalovirus (HCMV). HFF cells, HCMV-luciferase reporter, 72 h; stronger effect = lower value. activity change, negative = inhibition, % at 57.5 µM. 410,000 tested, 4.5% active; in the data active = activity change below about -60%; inconclusive = no clear call, values can overlap the other calls; inactive = above about -39%
#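 Cell-based, HFFs, 1000 cells/well, 16 h 37C; cpds in DMSO + HCMV-luc, MOI 1 PFU/cell; 72 h 37C; OneGlo luminescence after 5 min RT; norm. to buffer vs Salinomycin 10uM.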
# FMDV inh: High Throughput Screening for Foot and Mouth Disease Virus Antivirals; AID 1159524, 2015; Potency, µM (top dose mostly 57.9 µM), for inactives: at the highest dose activity change, negative = inhibition, usual class: inhibitors; FMDV antiviral cell-based qHTS; 410,000 tested, 1.2% active; calls by dose curve; tested in HEK293T cells; also: read-out not given here; potency is read from the fitted curve at half-maximal effect; nearly all actives have a fitted effect of over 45% in size
# Vaccinia Venus: qHTS for Stage-Specific Inhibitors of Vaccinia Orthopoxvirus: Venus Reporter Primary qHTS; Vaccinia virus Venus reporter expression, fluorescence; Potency, µM (titrated, usually from 36.5 µM), inactives show at the top dose activity change, negative = inhibition, hits mostly inhibitors; 330,000 tested, 0.46% active; calls by dose curve; tested in A549 cells; also: potency is read from the fitted curve at half-maximal effect; nearly all actives have a fitted effect of over 30% in size
# Giardia FBPA inh: qHTS Assay for Inhibitors of Fructose-1,6-bisphosphate Aldolase from Giardia Lamblia; purified Giardia FBPA; Potency, µM (series often up to 59.6 µM), for inactives: at the top dose activity, negative = inhibition, hits mostly inhibitors; A8B2U2; 290,000 tested, 0.71% active; AID 2451, 2010; also: potency is read from the fitted curve at half-maximal effect; nearly all actives have a fitted effect of over 55% in size
# Target sequence (A8B2U2 whole entry, looked up): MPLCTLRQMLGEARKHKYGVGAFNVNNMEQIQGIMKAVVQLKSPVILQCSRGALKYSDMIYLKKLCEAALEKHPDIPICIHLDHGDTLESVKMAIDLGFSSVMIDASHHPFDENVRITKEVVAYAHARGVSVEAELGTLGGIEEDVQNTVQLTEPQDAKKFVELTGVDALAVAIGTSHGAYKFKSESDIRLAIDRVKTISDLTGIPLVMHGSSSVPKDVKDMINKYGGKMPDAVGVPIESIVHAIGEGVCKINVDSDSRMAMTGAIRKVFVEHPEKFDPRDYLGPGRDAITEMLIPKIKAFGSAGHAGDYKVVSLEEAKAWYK
#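 40 nM FBPA preincubated 10 min at RT with compound (up to 57.5 uM final), then substrate plus GAPDH/TPI/NAD/arsenate coupling and diaphorase/resazurin added. Fluorescence read after 20 min at RT, 525/598 nm.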
# HCV inhibitor: qHTS Assay for Inhibitors of Hepatitis C Virus (HCV); Huh7.5.1 HCVcc-Cre infection, luciferase reporter, 44 h; Potency, µM (top dose mostly 41.8 µM), for the others: at the top dose activity change, negative = inhibition, usual class: inhibitors; 340,000 tested, 3.4% active; also: potency is read from the fitted curve at half-maximal effect
#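 Antiviral activity was scored by luciferase reporter output from cells infected with HCVcc-Cre (~0.5 moi) in presence of compound, 44 h infection period, cells seeded 1,000/well 4 h prior.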
# Numbers without * were called inactive; i = inactive; ? = inconclusive; / = no result shown; ! = not confirmed by another sample; [ ] = dose if it differs, or a comment. In the library only some 7.5% were active in any assay of this set; here they are far more common. Unless noted, calls follow the shape of the dose curve; as a rule, active = well fitted curve in the direction sought with a large enough effect; inconclusive = small, poorly fitted or top-dose-only effect, or another doubt; inactive = no such curve, though single readings can be large; an effect the other way counts as inactive or inconclusive. % is scaled to controls: 0 for no effect and ±100 for the full control effect.
SMILES,Vaccinia mCherry,HCMV inh,FMDV inh,Vaccinia Venus,Giardia FBPA inh,HCV inhibitor
CC(=O)c1c(-c2ccccc2)c2cc(Cl)ccc2[nH]c1=O,?,-62.8*,2.6%,?,0.8%,2.4%
C[n+]1ccccc1N1CCN(c2ccccc2Cl)CC1,-21.9%,-15.7,-29.2%,-19.6%,3.1%,1.5%
OC[C@@H]1CCCN1Cc1cn(-c2ccccc2)nc1-c1ccc2c(c1)OCO2,/,-38.3,2.2%,/,-4.5%,-9.9%
Cc1ccc2oc(=O)n(Cc3ccccc3Cl)c2c1,-5.6%,-17.7,-15.9%,-7.5%,/,/
O=C(/C=C/c1ccccn1)c1cc(Cl)cc(Cl)c1O,i,-36.5,-22.1%,3.3%,-4.6%,12.6µM*
Cc1ccccc1NC(=O)Nc1cc(-c2ccccc2)nn1C,-26.4%,35.8,32.3%,-13.4%,5.4%,-15.4%
Cc1ccccc1Nc1c(-c2ccncc2)nc2ccc(Cl)cn12,?,-60.6*!,?,?,-0.7%,14.3%
O=C(C1CC1)N1N=C(c2ccccc2)CC1(O)C(F)(F)C(F)(F)F (centres undefined),i,5.6,-3.8%,-3.5%,4.9%,-1.3%
CC(C)CC(=O)N1CCN(Cc2ccc(Br)cc2)CC1,-12.1%,-29.5,-23.9%,-2.3%,?,-12.8%
CCCOC(=O)C1=C(C)CS[C@@H]2[C@H](NC(=O)COc3ccccc3)C(=O)N12,-11.3%,/,/,?,/,/
O=C(CC1Nc2c3ccccc3nc(=S)n2C1=O)NC1CCCCC1 (centres undefined),/,-63.9*,/,/,-20.7%,/
CN(C)c1ccc(/C=N/O)cc1,i,-28.3,27.1%,-0.2%,-3.5%,8.8%
O=C(NCC1CCCO1)c1ccc([N+](=O)[O-])s1 (centres undefined),-1.1%,-30.8,-5.2%,-13.5%,-1.0%,?
COCCN1C(=O)c2cc(C(=O)Nc3cccc(F)c3)ccc2C1Nc1cccc(F)c1 (centres undefined),i,-38.0,-2.6%,?,4.1%,?
CCOC(=O)c1sc2nc(CSc3ccccc3)nc(N3CCC(C(N)=O)CC3)c2c1C,11.2µM*,?,?,10µM*,-15.5%,?
CC(=O)c1cccc(Nc2nc(-c3ccccc3)nc3ccccc23)c1,?,-30.7,?,-27.0%,-26.7%,10µM*
COCCC1CCCCN1Cc1nc(N2CCCC2)c2cc(OC)c(OC)cc2n1 (centres undefined),i,/,-1.9%,-14.0%,/,/
Cc1ccnc(NC(=O)c2ccc3[nH]c(=O)c(=O)[nH]c3c2)c1,/,-4.4,-5.4%,/,-14.8%,-3.1%
CCOC(=O)c1c(C)[nH]c(C(=O)COC(=O)/C=C/c2ccc(OC(F)F)cc2)c1C,i,-3.6,-8.6%,-6.2%,2.2%,1.7%
O=C(c1ccccc1)c1ccc(OCCO)cc1,i,37.7,55.3%,-9.7%,2.6%,0.3%
CCNc1ccc(Br)cc(C(=O)/C=C/c2ccc(Cl)cc2)c1=O,?,/,?,-20.5%,?,?
Cc1cccc(NC(=O)C2CCN(S(=O)(=O)c3ccc4c(c3)OCCO4)CC2)n1,-2.3%,?,?,-10.3%,/,-8.7%
CCC(=O)Nc1nc2ccc([N+](=O)[O-])cc2s1,-13.4%,-60.0*,-13.7%,-10.0%,0.2%,-4.2%
CCOC(=O)C1CCCN(C(=O)C2CCN(Cc3nc(-c4ccc(Cl)cc4)oc3C)CC2)C1 (centres undefined),/,-24.7,?,/,/,11.2µM*
CCN1CCN(CCCNC(=O)c2ccc(/C=C3/Sc4ccccc4N(Cc4ccccc4F)C3=O)cc2)CC1,/,?,-19.5%,/,6.4%,11.2µM*
SMILES,Vaccinia mCherry,HCMV inh,FMDV inh,Vaccinia Venus,Giardia FBPA inh,HCV inhibitor
COc1ccc(S(=O)(=O)Nc2ccccc2C(=O)N2CCOCC2)cc1C,-15.9%,18.4,29.8%,-7.2%,3.1%,20.2%
Cc1c(-c2ccccc2)[nH]n2c(=O)c3c(nc12)CCCC3,-12.6%,-13.2,20.3%,-16.4%,-5.8%,-22.2%
Cc1ccccc1NC(=O)C1CCN(S(=O)(=O)c2ccccc2)CC1,-0.7%,-77.6*,-9.7%,-5.2%,/,/
Cc1cc(C)n(/N=C/c2cccs2)c(=O)c1C#N,/,-76.2*,-15.0%,/,-2.0%,9.5%
CCn1c(=O)cc(OCC(=O)N2CCCCCC2)c2ccccc21,/,160.6,-13.1%,/,0.0%,-12.3%
COc1ccc(-n2ccnc2SCC(=O)Nc2ccccc2)cc1,-21.8%,-29.1,?,-8.8%,1.9%,-3.6%
Cc1cccc(Cn2c(=O)c3c(nc4n3CCCN4Cc3ccccc3)n(C)c2=O)c1,-25.8%,-29.0,?,-19.2%,1.4%,11.2µM*
N#Cc1nc(COc2ccc(Cl)cc2)oc1NCc1ccc2c(c1)OCO2,-14.1%,3.0,0.0%,-27.2%,-5.3%,10µM*
COc1ccc(NC2c3ccccc3C(=O)N2c2ccccn2)cc1 (centres undefined),/,-79.7*,-26.5%,/,?,-1.3%
COc1ccccc1NC(=O)CSc1nnc(CC(=O)Nc2ccccc2F)n1C,-11.1%,7.6,34.8%,-1.1%,6.3%,21.9%
COc1ccccc1C(=O)NCCC(=O)Nc1nc2ccccc2[nH]1,-13.8%,74.5,0.0%,?,/,?
O=S(=O)(Nc1cc(Sc2cccc3cccnc23)c(O)c2ccccc12)c1ccc(F)cc1,?,-100.0*,12.6µM*,55.6%,1.12µM*,11.2µM*
COc1ccccc1C(CNC(=S)NCc1ccccc1)N1CCCC1 (centres undefined),-16.2%,-71.6*,-5.0%,-28.5%,1.8%,-18.9%
CCc1cc2c(=O)n(Cc3ccco3)c(SCc3c(C)noc3C)nc2s1,?,74.7,-20.6%,?,-1.0%,10µM*
C=C1C(=O)C23C(O)C1CCC2C12CCCC(C)(COC(C)=O)C1C(O)C3(O)OC2 (centres undefined),2.51µM*,-1.7,3.55µM*,3.98µM*,/,3.55µM*
CC1CCN(C(=O)c2ccc3c(c2NCCO)C(=O)c2ccccc2C3=O)CC1,/,25.9,?,?,-6.4%,-24.4%
CC(C)Sc1nc2sc3c(c2c(=O)n1Cc1ccccc1)CCCC3,-11.9%,29.5,-1.5%,-6.2%,/,/
CC1CCN(CC(=O)c2ccc3c(c2)OCCO3)CC1,-7.9%,-60.6*,-40.1%,-2.3%,?,2.8%
O=C1CCCC2=C1C(c1ccc(OS(=O)(=O)c3ccc(Cl)cc3)cc1)C1=C(CCCC1=O)O2,/,-37.7,-22.1%,/,-0.9%,12.6µM*
COCCN1C(=O)N[C@@H](c2cccc(C(F)(F)F)c2)C(C(C)=O)=C1C,/,/,/,/,4.9%,/
NC(=O)c1cc(-c2ccccc2)nc(N2CCCCCC2)n1,/,-13.1,-25.0%,-17.0%,-0.9%,1.8%
FC(F)(F)c1cnc(N2CCCN(C(=S)Nc3ccccc3)CC2)c(Cl)c1,?,-84.9*,?,-5.8%[7.34 µM],2.8%,?
